Rows were chosen to be rich in hits. Some 3.1% of all compounds tested hit in one or more screens of this group.
PGE2 EP2 inh – EP2 receptor (human) inhibition | P43116 | C6 glioma cells expressing human EP2, cAMP TR-FRET; cells stimulated with saturating PGE2 | inhibition, % at 25 µM | hit rate 0.52% among 260,000 | AID 1422;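 active = percent inhibition above 40 after rounding to a whole number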;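 also: rat C6 glioma host cells with rolipram phosphodiesterase inhibitor present; the protocol text gives 20 µM as final concentration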
Target sequence (P43116 whole entry, looked up): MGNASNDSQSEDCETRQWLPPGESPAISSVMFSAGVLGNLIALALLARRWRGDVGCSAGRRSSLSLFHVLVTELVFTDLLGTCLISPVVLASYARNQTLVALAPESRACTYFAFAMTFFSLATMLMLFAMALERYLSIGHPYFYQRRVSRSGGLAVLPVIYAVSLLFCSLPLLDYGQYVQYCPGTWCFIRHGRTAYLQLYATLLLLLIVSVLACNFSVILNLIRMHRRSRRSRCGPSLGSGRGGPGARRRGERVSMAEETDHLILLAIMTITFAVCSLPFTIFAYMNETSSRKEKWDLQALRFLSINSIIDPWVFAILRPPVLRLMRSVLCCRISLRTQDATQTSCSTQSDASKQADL
EP2 modulator – modulators of human EP2 prostaglandin E2 receptor; P43116; EP2-expressing cells, cAMP HTRF FRET, PGE2 co-stimulation; induction, % at 25 µM; hit rate 0.83% among 260,000; AID 940;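 active = compounds whose cAMP rise, as percent of the full-agonist control response, exceeds 60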;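 also: rat C6 glioma line stably carrying human EP2 under a CMV promoter; the protocol text gives 20 µM as final concentration; 100% = response of wells given 1 µM PGE2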
KCC2 mod – modulates chloride dependent transport by human KCC2. B-score of Tl+ flux slope (higher = more flux/activation; lower = inhibition) at 10 µM. hit rate 2.2% among 190,000. KCC2 cells, thallium flux FluoZin-2 fluorescence. AID 1456;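 active = thallium flux slope and its plate-corrected score both differing from the plate sample mean at a set confidence after two filtering rounds, in either direction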;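 also: slope of fluorescence scaled to starting intensity during 10 to 20 s after thallium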
S1P3 antag – blocks the human S1P3 receptor; Q99500; CHO S1P3 NFAT-BLA reporter, FRET fluorescence, antagonist mode; inhibition, % at 4.98 µM; hit rate 0.27% among 170,000;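 active = inhibition above the plate cutoff, the mean inhibition of test wells on that plate plus 3 SD, cut at about 28% in these data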;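 also: cells challenged with S1P at its EC80 of 0.8 µM; blue over green emission ratio from cleaved BLA substrate after 4 h stimulation; 0% = S1P-stimulated wells and 100% = unstimulated DMSO-only wells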
Target sequence (Q99500 whole entry, looked up): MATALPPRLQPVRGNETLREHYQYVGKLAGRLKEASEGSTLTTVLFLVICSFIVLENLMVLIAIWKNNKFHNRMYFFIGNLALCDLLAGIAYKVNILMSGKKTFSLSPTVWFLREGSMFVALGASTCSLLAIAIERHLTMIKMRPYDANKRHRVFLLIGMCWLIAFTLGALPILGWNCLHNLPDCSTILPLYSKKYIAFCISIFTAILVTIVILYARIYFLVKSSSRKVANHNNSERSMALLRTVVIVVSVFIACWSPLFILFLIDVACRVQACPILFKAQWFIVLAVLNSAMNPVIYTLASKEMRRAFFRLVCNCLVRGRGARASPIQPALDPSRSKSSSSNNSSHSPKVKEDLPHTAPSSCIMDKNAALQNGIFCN
KCC2 secondary – KCC2 (human) modulation, secondary assay. shares compounds with KCC2 mod. normalised thallium flux (F/F0 slope) at 10 µM. hit rate 15% among 3,700. AID 1713. HEK293-KCC2, thallium flux, FluoZin2 fluorescence; active compounds read high;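 active = thallium flux slope above the same plate's solvent-only control mean plus 3 SD; inconclusive = the two replicate wells disagree; inactive = no significant difference from solvent-only control wells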
KCC2 bumet counter – thallium flux despite bumetanide block in KCC2 cells, secondary assay 3 | shares compounds with KCC2 mod | HEK293-KCC2 + bumetanide/ouabain, thallium flux FluoZin2; active compounds read high | normalized thallium flux at 10 µM | hit rate 49% among 3,700;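 active = thallium entry rate above the same plate's blocked-transporter control wells by more than 3 SD; inconclusive = the two repeat wells disagree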;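 also: raw slope of fluorescence over initial fluorescence between 10 and 20 s after thallium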
KCC2 secondary2 – KCC2 (human) modulation, second secondary assay | normalized thallium flux at 10 µM | HEK293-KCC2, thallium flux FluoZin2 fluorescence; actives lie on both sides; F/F0 rise rate, 10–20 s post-thallium | hit rate 23% among 3,700 | shares compounds with KCC2 mod;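 active = thallium flux slope more than 3 SD above or below the plate's solvent-only control mean, mostly below; inconclusive = the two repeat wells disagreed; inactive = no significant shift from solvent-only controls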;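 also: raw slope with 0.1% DMSO as baseline and bumetanide as block control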
HEK counter1 – counter-screen for KCC2 modulators: effect in parental HEK293 cells. shares compounds with KCC2 mod. thallium flux FluoZin2, ouabain; baseline-ratio fluorescence slope, 10–20 s after thallium. thallium flux rate (normalised fluorescence) at 10 µM. hit rate 46% among 3,700;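 active = thallium flux rate significantly above the same plate's solvent-only control wells, beyond their mean plus 3 SD; inconclusive = the two replicate wells gave conflicting results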
KCC2 retest ouab – modulates human KCC2 on retest with ouabain; shares compounds with KCC2 mod; HEK293-KCC2, thallium flux FluoZin2 fluorescence; bidirectional: low = inhibitor, high = activator; raw Tl+ flux slope (below DMSO = inhibition, above = activation) at 10 µM; hit rate 48% among 3,700; AID 1717;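 active = thallium flux slope beyond 3 SD from same-plate DMSO control mean in most replicates, usually higher, sometimes lower; inconclusive = repeat tests gave conflicting results; inactive = no significant difference from controls in most replicates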;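 also: slope of initial-normalized fluorescence between seconds 10 and 20 after thallium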
HEK293 Tl flux2 – parental HEK flux effect, counter-screen 2 | shares compounds with KCC2 mod | HEK293 parental, thallium flux FluoZin-2 fluorescence slope | thallium flux slope at 10 µM | hit rate 33% among 3,700 | AID 1718;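 active = thallium flux slope above the same plate's solvent-control mean plus 3 SD in both duplicate wells; inconclusive = duplicate wells that disagreed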;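 also: run without ouabain in cells lacking the KCC2 cotransporter; slope of fluorescence scaled to its starting value between 10 and 20 s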
Numbers without * were called inactive; ? = inconclusive; . = no result given.

SMILES	PGE2 EP2 inh	EP2 modulator	KCC2 mod	S1P3 antag	KCC2 secondary	KCC2 bumet counter	KCC2 secondary2	HEK counter1	KCC2 retest ouab	HEK293 Tl flux2
O=C(O)c1cc([N+](=O)[O-])ccc1NCCCc1ccccc1	17.2	9.8	.	.	.	.	.	.	.	.
Cc1sc2nc(SCC(=O)NCCO)n(C)c(=O)c2c1C	6.5	12.3	.	.	.	.	.	.	.	.
COc1ccccc1C(=O)NNC(=O)c1cccc(F)c1	-0.1	6.4	0.682	1.4	.	.	.	.	.	.
CCN1CCN(Cc2nc3c(c(=O)[nH]c(=O)n3C)n2Cc2ccccc2Cl)CC1	9.8	.	-0.0422	-17.1	.	.	.	.	.	.
Cc1cccc2cc(CN(CCO)C(=S)Nc3cccc(Cl)c3)c(=O)[nH]c12	10.8	-72.2	.	.	.	.	.	.	.	.
N/C(Cc1cccs1)=N\OC(=O)COc1ccc(Br)cc1Cl	16.5	1.4	-0.535	.	.	.	.	.	.	.
COc1ccc(OC)c(C2NC(=O)C(C#N)=C(S)N2c2ccccc2C)c1 (configuration not stated)	13.7	-32.2	.	.	.	.	.	.	.	.
COc1ccc(CCN(Cc2cc3ccc(C)cc3[nH]c2=O)C(=O)c2cccnc2)cc1OC	2.4	-40.5	.	.	.	.	.	.	.	.
Cc1cc(NC(=O)COC(=O)C(Nc2ccc(C(F)(F)F)cc2Cl)C(C)C)no1 (configuration not stated)	6.1	-14.8	-7.15*	-3.3	0.00775	0.0036	0.0343	0.00704	0.0202	0.00885
O=C(CSc1nnc(-c2ccncc2)o1)c1ccc2c(c1)OCCO2	7.7	-25.6	-0.4	-12.1	.	.	.	.	.	.
Cc1ccc2cc(CN(C3CCCC3)C(c3nnnn3Cc3ccc(F)cc3)C(C)C)c(=O)[nH]c2c1 (configuration not stated)	22.0	19.3	.	.	.	.	.	.	.	.
CCc1cc2cc3c(cc2nc1SCC(=O)Nc1cccc(C(C)=O)c1)OCCO3	8.5	-23.1	.	.	.	.	.	.	.	.
CCS(=O)(=O)c1ccc(N=Nc2ccc(O)c3ncccc23)c(OC)c1	5.5	36.8	0.0197	-0.9	.	.	.	.	.	.
O=C(NCc1cccnc1)c1ccc(COc2ccc(Cl)cc2Cl)o1	6.5	-33.6	-4.36*	-6.2	0.00981	0.00725	0.0289*	0.00364	0.0146*	0.011
Cc1ccccc1-n1c(C)cc(/C=C2/C(=N)N3C(c4ccccc4)=CSC3=NC2=O)c1C	7.5	6.4	-0.0267	-17.2	.	.	.	.	.	.
S=c1nccc(-c2ccc(Cl)cc2)[nH]1	12.7	0.6	19.3*	10.4	0.0101*	0.0193*	0.0414*	0.0241*	0.0318*	0.0274*
CCOc1ccc(NC(=S)NC(=O)c2c(Cl)c(C)nn2C)c([N+](=O)[O-])c1	6.1	25.4	9.45*	8.6	0.011	0.0171*	0.0343	?	?	0.0119
Cn1c(N2CCCC(C(=O)NCc3ccccc3F)C2)nc2ccccc21 (configuration not stated)	.	-28.7	.	.	.	.	.	.	.	.
O=C(Nc1nc2c(F)cc(F)cc2s1)c1ccccn1	9.4	-47.0	23.2*	-8.9	0.0201*	0.105*	0.0306	0.0391*	0.076*	0.015*
CCCCNC(=O)c1ccc2c(=O)n(CCCOCC)c(=S)[nH]c2c1	5.5	-2.5	0.236	.	.	.	.	.	.	.
Clc1c(Cl)c(Cl)c2n[nH]nc2c1Cl	11.7	-23.9	-6.68*	-8.9	?	0.00506	?	0.00337*	0.013*	0.00736*
CCc1nnc(NS(=O)(=O)c2ccc(N=Cc3c(C)[nH]n(-c4ccc(Cl)cc4)c3=O)cc2)s1	13.2	-15.4	-0.652	-1.3	.	.	.	.	.	.
CCOc1cc(C2C(C#N)=C(N)OC3=C2C(=O)CC(C)(C)C3)ccc1OCC(=O)OC (configuration not stated)	13.7	-20.2	.	.	.	.	.	.	.	.
Cc1ccccc1Nc1nnc(SCc2cc(=O)n3ccsc3n2)s1	8.1	-2.1	-4.92*	.	0.00717	0.00638	0.0277	0.00704	?	0.00992
COc1cc(C2C3=C(CCCC3=O)NC3=C2C(=O)CCC3)ccc1OCc1cccc(C)c1	6.2	-26.8	.	.	.	.	.	.	.	.
SMILES	PGE2 EP2 inh	EP2 modulator	KCC2 mod	S1P3 antag	KCC2 secondary	KCC2 bumet counter	KCC2 secondary2	HEK counter1	KCC2 retest ouab	HEK293 Tl flux2
O=C(NCCCCc1ccccc1)C1CC(c2ccccc2C(F)(F)F)=NO1 (configuration not stated)	6.8	-22.6	-4.18*	.	0.00797	0.00443	0.0233*	0.00636	0.0163*	0.00982
COc1cc2[nH]c(=S)n(C3CCCC3)c(=O)c2cc1OC	4.8	4.3	24.5*	10.9	?	0.0434*	0.0292	0.0171*	0.0376*	0.0104*
Cc1[nH]n(C2=NCCS2)c(=O)c1N=Nc1cccc(C(F)(F)F)c1	10.9	-36.2	21.1*	-3.3	0.00631	0.0746*	0.049*	0.0337*	0.055*	0.035*
O=C(C1CC(c2ccccc2O)=NO1)N1CCc2ccccc2C1 (configuration not stated)	8.6	-41.0	-3.22*	.	0.00677	0.00533	?	0.008	0.0177	0.0107
O=C(NC(=S)Nc1nc2ccc(F)cc2s1)c1ccco1	11.3	-65.1	40.7*	1.3	?	0.128*	0.0966*	0.0917*	0.112*	0.0886*
COc1ccc(/C=C/c2ccncc2)cc1	0.9	-40.0	0.479	.	.	.	.	.	.	.
Nc1nc(/C=C/c2ccncc2)nc(-c2ccccc2O)n1	7.0	-116.9	.	.	.	.	.	.	.	.
CCn1c(SCC(N)=O)nnc1-c1ccc(S(=O)(=O)N2CCN(C)CC2)cc1	4.0	31.9	3.71*	-30.7	0.00942	0.00728	0.0347	?	0.0229	?
Cc1nc2c(Br)c3nc(C(F)(F)F)[nH]c3c(Br)c2[nH]1	19.5	-3.4	-7.61*	-21.5	0.00907	0.0063	0.0365	0.00451	0.0212	0.0123
O=C(Nc1ccc2ccccc2c1)c1ccc(Cl)c(S(=O)(=O)N2CCOCC2)c1	17.6	-110.5	.	.	.	.	.	.	.	.
CCOC(=O)c1ccc(NC(=O)CSc2nc(C)cc(=O)[nH]2)cc1	11.6	-10.8	.	-23.8	0.00663	0.00428	0.0323	0.00683	0.0185	0.0092
CCCCC(CCC(=O)O)(C(=O)OCC)c1csc(Nc2ccccc2)n1 (configuration not stated)	7.3	9.8	-3.9*	-7.7	0.00774	0.00652	0.0343	0.00659	0.0165*	0.0103
COCC(O)CN1CCN(CC2(c3ccc(Cl)cc3)CC2)CC1 (configuration not stated)	5.3	-8.8	.	.	.	.	.	.	.	.
O=C(Nc1cccnc1)c1ccc(COc2ccccc2Cl)o1	10.3	-39.5	-8.13*	.	0.00613	?	0.022*	0.00768	?	0.0108

Screening data from PubChem.
